In this assay the test system is T1, CTL2-GFP (C. trachomatis L2/434/Bu, GFP-expressing).
T1 construct: L2/434/Bu, GFP-expressing
Further details: species or system HeLa; Intracellular C. trachomatis growth in HeLa cells, bulk GFP fluorescence relative to DMSO. The note with it: bulk GFP, single well; 28.5 h, 10 µM; inhibitor. The protocol:
MICs were calculated as described above.
In the case of `O=C(c1cccc(S(=O)(=O)F)c1)N1CCCCC1` [CBK074224], the “% of control remaining” value is recorded as 100.074%. For the compound `CCOC(=O)CC(C)(O)P(=O)(OC)OC` (stereo not drawn) [CBK261287], the “% of control remaining” value is 100%. The same measure for `S=P(Oc1ccccc1)(Oc1ccccc1)Oc1ccccc1` [CBK260987]: 100%.

(Values after paper PMC12040169 (PLOS Biology, 2025).)
